HUVEC tox IL1B: cytotoxicity in IL-1B stimulated HUVEC, primary screen, cytotoxicity control for IL-1B NFkB translocation project, imaging, Hoechst nuclear count, IL-1B stimulus | HUVEC cell count loss | cell count reduction, % at 2 µM | 94,000 tested, 0.41% active;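 active = cell count reduction more than 3 SD above the screen-wide mean, cut at about 70% in these data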
sEH inh: soluble epoxide hydrolase inhibitors, primary screen, biochemical, human sEH. Bifunctional epoxide hydrolase 2 (Homo sapiens), P34913. recombinant human sEH enzymatic activity assay. inhibition, % at 2 µM. 91,000 tested, 0.34% active; in the data active = inhibition above about 80%
Target sequence (P34913 whole entry, looked up): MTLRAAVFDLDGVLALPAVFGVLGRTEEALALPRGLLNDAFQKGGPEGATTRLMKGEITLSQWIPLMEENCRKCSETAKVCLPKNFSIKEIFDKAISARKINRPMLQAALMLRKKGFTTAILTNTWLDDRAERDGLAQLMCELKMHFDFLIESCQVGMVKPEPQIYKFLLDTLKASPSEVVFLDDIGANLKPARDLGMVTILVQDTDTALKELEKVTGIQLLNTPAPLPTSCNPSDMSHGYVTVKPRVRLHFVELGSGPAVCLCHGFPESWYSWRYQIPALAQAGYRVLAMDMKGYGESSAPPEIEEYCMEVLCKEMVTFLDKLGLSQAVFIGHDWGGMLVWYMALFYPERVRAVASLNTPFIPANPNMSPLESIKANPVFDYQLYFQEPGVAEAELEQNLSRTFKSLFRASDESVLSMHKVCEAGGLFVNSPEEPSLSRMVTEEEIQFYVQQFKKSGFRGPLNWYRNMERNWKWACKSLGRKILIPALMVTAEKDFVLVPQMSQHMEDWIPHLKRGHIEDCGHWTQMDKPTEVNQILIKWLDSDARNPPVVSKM
NFkB transloc inh: inhibitors of IL-1B driven NFkB p65 nuclear import, primary screen, imaging, HUVEC, IL-1B stimulus, high-content imaging; HUVEC IL-1B NFkB p65 nuclear translocation imaging; inhibition, % at 2 µM; 94,000 tested, 0.43% active; AID 796, 2007;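 active = inhibition above about 30% together with a positive call from visual inspection of the well image, limit read from the data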;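 also: nuclear over cytoplasmic p65 intensity ratio measured by imaging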
sEH act: soluble epoxide hydrolase activators, primary screen, biochemical, human sEH; Bifunctional epoxide hydrolase 2 (Homo sapiens), P34913; 91,000 tested, 0.04% active; AID 717, 2007; purified human sEH enzymatic activity, activator screen; activation, % at 2 µM; in the data active = activation above about 37%
IL1B NFkB pot: enhancers of NFkB p65 translocation in HUVEC – imaging, IL-1B stimulus, high-content imaging, primary screen; 94,000 tested, 0.3% active; AID 819, 2007; HUVEC IL-1B NFkB p65 nuclear translocation imaging; activation, % at 2 µM;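 active = activation above 40%, about the mean plus 3 SD, also judged a hit on visual image review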;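 also: percent activation is computed from the nuclear over cytoplasmic p65 intensity ratio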
Hits are given with their value; - = inactive; . = no result shown. Most compounds without a hit are left out; they make up all but 1.1% or so of the library.

SMILES	HUVEC tox IL1B	sEH inh	NFkB transloc inh	sEH act	IL1B NFkB pot
CCOc1cc(CNc2ccc3c(c2)OCCO3)cc(Br)c1OCC	-	-	-	-	-
Cc1ccc(NC(=O)CSCCc2ccccn2)nc1	-	-	-	-	-
COc1ccc(NC(=O)C2CCCN2S(=O)(=O)c2cccc3cccnc23)c(OC)c1 (centres undefined)	-	-	-	-	74.7
CCCN1CCN(CCCNC(=O)c2cc3c(=O)n(C)c4ccccc4c3n2C)CC1	-	.	90	.	-
C=CCNC(=O)C1CCN(c2nc(C)cc(-c3ccccc3)n2)CC1	-	-	-	-	-
Cc1ccc(CCNC(=O)C2CCCN(S(=O)(=O)c3cccc4nsnc34)C2)cc1 (centres undefined)	-	83.0	-	-	-
CCOC(=O)c1cnn(-c2ccccc2)c1-n1cccc1C(=O)C(=O)Nc1ccc(OC)cc1	94	-	-	-	-
O=C(CN(C(=O)CSc1nc2ccccc2o1)c1ccccc1)NC1CCCCC1	-	-	-	-	-
COc1cccc(OC)c1C(=O)N1CCN(S(=O)(=O)c2ccc(C)cc2)CC1	-	-	32.3	-	-
O=C1CN(C(=O)COC(=O)CCSc2ccccc2Cl)c2ccccc2N1	-	-	-	-	-
CS(=O)(=O)N(CC(=O)NCC1CCCO1)c1ccc(F)c(Cl)c1 (centres undefined)	-	-	-	-	-
Cc1cc(C(=O)OCC(=O)Nc2cc(C(F)(F)F)ccc2N2CCOCC2)c(C)o1	-	-	-	-	-
CC(NS(=O)(=O)c1ccccc1)C(=O)Nc1ccc(S(N)(=O)=O)cc1 (centres undefined)	-	-	-	-	-
Cc1c(Cl)cccc1NC(=O)CN1CCC(C(O)(c2ccccc2)c2ccccc2)CC1	-	-	49	-	-
Cn1c(=O)c2c(SCC(=O)N3CCCc4ccccc43)nc(CC(C)(C)C)nc2n(C)c1=O	-	-	-	-	42
CCOC(=O)C1CCN(Cc2cnc(Oc3ccc(C(C)(C)C)cc3)s2)CC1	-	-	-	-	-
O=c1c2c(nc3cc(-c4ccccc4)[nH]n13)CCC2	-	.	-	.	-
CC(=Nc1cccc(O)c1)c1sc2ccccc2c1O	-	-	53	-	-
CC(=O)Nc1ccc2c(c1)OCCO2	-	-	-	-	-
O=C(Nc1cc(Cl)cc(Cl)c1)c1cccc(OC(F)F)c1	-	-	-	-	-
CCOC(=O)C1=C(O)/C(=C\c2ccc(CNC(=O)C(=O)Nc3ccc(C)c(C)c3)o2)N=C1C	-	-	-	-	-
CCOC(=O)C1=C(C)NC(=O)NC1c1c(OCC(=O)N2CCCCC2)ccc2ccccc12 (centres undefined)	-	-	-	-	-
C/C=C/COc1nc2c(c(=O)n(C)c(=O)n2C)n1C	-	-	-	-	-
O=C(NC1CCN(Cc2ccccc2)CC1)C1CCCN(S(=O)(=O)c2cccc3nonc23)C1 (centres undefined)	-	-	46.4	-	-
O=S(=O)(Nc1ccc(O)c(Sc2nc3ccccc3s2)c1)c1ccc(Cl)cc1	-	-	-	-	-
SMILES	HUVEC tox IL1B	sEH inh	NFkB transloc inh	sEH act	IL1B NFkB pot
C=CCOc1nc2c(c(=O)n(C)c(=O)n2C)n1C	85.1	-	-	-	-
CCN(CC)S(=O)(=O)c1cccc(C(=O)N[C@H](C(=O)OCC(N)=O)C(C)C)c1	-	-	34	-	-
O=C(Nc1ccc2c(c1)OCCO2)NC12CC3CC(CC(C3)C1)C2	-	97	-	-	-
Cc1noc(C)c1S(=O)(=O)NCCN1CCN(c2ccccc2)CC1	-	-	31	-	-
CC(C)(C)Cc1nnc(NS(=O)(=O)c2ccc(F)cc2)s1	-	-	-	-	98.4
CCCc1cc(=O)[nH]c(NCc2ccc(Cl)cc2)n1	90	-	-	-	-
Cc1cccc(CCNC(=O)C2CCN(S(=O)(=O)c3cccc4nsnc34)CC2)c1	-	-	-	-	-
N/C(=N\OS(=O)(=O)c1ccc(Br)cc1)c1ccncc1	-	-	35	-	-
CCOC1(C(F)(F)F)NC(=O)N(Cc2ccc(OC)cc2)C1=O (centres undefined)	-	-	-	-	-
CN(CC(=O)NC1CCCCCC1)S(=O)(=O)c1ccc2c(c1)n(C)c(=O)c(=O)n2C	-	-	-	-	-
COc1ccc(NC(=O)CSc2nnc(C3CCCCC3)n2-c2ccccc2)cc1	-	-	81	-	-
